# Assay results published in PubChem BioAssay (NCI).
# Several values for one entry are separate records, joined by “and”; a condition that tells them apart may be missing. Identical values can stand only once. Compounds without any hit were thinned out: in the full panel of roughly 79,000, 15% have a hit. Where a structure was tested more than once in an assay, its records may differ in their call. Activity calls are given as the source filed them. Cut-off read from the data, not from the text of the source: active = growth inhibition above about 70%; inactive = the rest.
# What was measured:
# [1] = NCI Yeast Anticancer Drug Screen. Data for the rad50 strain (AID 155);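 note: 0% = growth of vehicle-only cultures of the same strain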; details: S. cerevisiae rad50 strain growth inhibition, stronger effect = higher value
# Procedure, shortened: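 DNA repair mutant yeast, compound exposure, growth read-out; inhibition is taken relative to vehicle.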
# [2] = NCI Yeast Anticancer Drug Screen. Data for the mec2-1 strain (AID 157); details: S. cerevisiae mec2-1 strain, stronger effect = higher value
# Procedure, shortened: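 Using mec2-1 yeast: add compound, measure growth, express inhibition versus vehicle-treated cultures.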
# [3] = NCI Yeast Anticancer Drug Screen. Data for the sgs1 mgt1 strain (AID 161);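 note: 0% = growth of cultures given vehicle only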; details: S. cerevisiae sgs1 mgt1 strain, stronger effect = higher value
# Procedure, shortened: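 Yeast cells carrying a defined DNA-repair defect were exposed to test compounds. Growth inhibition was measured relative to vehicle-treated controls.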
# [4] = NCI Yeast Anticancer Drug Screen. Data for the cln2 rad14 strain (AID 165);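 note: 0% = growth equal to vehicle treated cultures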; details: S. cerevisiae cln2 rad14 strain, stronger effect = higher value
# Procedure, shortened: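 Yeast strain cln2 rad14, bearing defects in cell cycle control and DNA repair, serves as the test system; values reflect growth inhibition compared with vehicle.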
# [5] = NCI Yeast Anticancer Drug Screen. Data for the bub3 strain (AID 167); details: S. cerevisiae bub3 mutant strain, stronger effect = higher value
# Procedure, shortened: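 In this screen, a yeast mutant lacking normal mitotic checkpoint function is challenged with compound. Relative growth versus vehicle gives the inhibition value.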
# [6] = NCI Yeast Anticancer Drug Screen. Data for the mlh1 rad18 strain (AID 175); details: S. cerevisiae mlh1 rad18 strain growth inhibition, stronger effect = higher value
# Procedure, shortened: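 Steps: expose repair-defective yeast to compound; measure growth; express inhibition against vehicle-treated controls.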
# [7] = at 5.0 µM (retest, dose inferred, filed as 0.5)
# [8] = at 50.0 µM (retest, dose inferred, filed as 5.0)
Compound,"growth inhibition [1, 7]","growth inhibition [1, 8]",growth inhibition ([1]; at 50.0 µM),"growth inhibition [2, 7]","growth inhibition [2, 8]",growth inhibition ([2]; at 50.0 µM),"growth inhibition [3, 7]","growth inhibition [3, 8]",growth inhibition ([3]; at 50.0 µM),"growth inhibition [4, 7]","growth inhibition [4, 8]",growth inhibition ([4]; at 50.0 µM),"growth inhibition [5, 7]","growth inhibition [5, 8]",growth inhibition ([5]; at 50.0 µM),"growth inhibition [6, 7]","growth inhibition [6, 8]",growth inhibition ([6]; at 50.0 µM)
NC(CC(=O)O)C(=O)O (centres undefined),-2% (inactive),2% (inactive),-21.4% (inactive) and 99.3% (active) and 3.3% (inactive),-10% (inactive),-3% (inactive),-7.85% (inactive) and 99.6% (active) and 9.7% (inactive),-3% (inactive),0% (inactive),-30.9% (inactive) and 98% (active) and -5.9% (inactive),4% (inactive),-7% (inactive),-7.75% (inactive) and 99.3% (active) and 16.6% (inactive),5% (inactive),0% (inactive),-10.1% (inactive) and 99.6% (active) and -3.75% (inactive),-3% (inactive),4% (inactive),-14.1% (inactive) and 99.5% (active) and 21.2% (inactive)
O=C(Nc1ccc(C(=O)O)c(O)c1)c1ccccc1,-2% (inactive),40% (inactive),1.35% (inactive) and -5.6% (inactive),-12% (inactive),-26% (inactive),0.7% (inactive) and -0.4% (inactive),0% (inactive),0% (inactive),-20% (inactive) and 3.05% (inactive),-4% (inactive),-5% (inactive),-26.9% (inactive) and 14.5% (inactive),1% (inactive),6% (inactive),15.7% (inactive) and 12.3% (inactive),-3% (inactive),6% (inactive),8.1% (inactive) and -3.2% (inactive)
CC1CP(c2ccccc2)(c2ccccc2)(c2ccccc2)OC1(C(=O)c1ccccc1)c1ccccc1 (centres undefined),-1% (inactive),9% (inactive),93.9% (active),8% (inactive),7% (inactive),99.3% (active),-21% (inactive),-1% (inactive),99.3% (active),-9% (inactive),2% (inactive),98.9% (active),-1% (inactive),11% (inactive),98.8% (active),-15% (inactive),29% (inactive),99.2% (active)
CCCCCCC(CCCCCCCCCCC(=O)OCC(CC)CC)OC(=O)CC (centres undefined),-4% (inactive),-4% (inactive),21.2% (inactive),-3% (inactive),-6% (inactive),7.9% (inactive),-4% (inactive),-23% (inactive),7.4% (inactive),-2% (inactive),-13% (inactive),21.4% (inactive),-3% (inactive),-5% (inactive),-6.9% (inactive),-3% (inactive),-6% (inactive),39.5% (inactive)
CN1C(c2ccccc2)CC(=NO)CC1c1ccccc1 (centres undefined),18% (inactive),58% (inactive),24.6% (inactive) and 93.9% (active),1% (inactive),45% (inactive),6.35% (inactive) and 27.3% (inactive),6% (inactive),58% (inactive),3.9% (inactive) and 82.2% (active),-12% (inactive),20% (inactive),5.8% (inactive) and 32.3% (inactive),7% (inactive),23% (inactive),-7.15% (inactive) and 62% (inactive),-1% (inactive),41% (inactive),30.4% (inactive) and 85.2% (active)
Nc1cc2c(cc1Cl)[nH]c(=O)c1cc(Cl)ccc12,46% (inactive),65% (inactive),86.2% (active),27% (inactive),14% (inactive),3.6% (inactive),26% (inactive),17% (inactive),18.3% (inactive),10% (inactive),6% (inactive),-0.9% (inactive),39% (inactive),10% (inactive),-11.3% (inactive),38% (inactive),40% (inactive),22.6% (inactive)
OCC(O)C(O)C(O)C(/C=N/Nc1ccccc1)=N/Nc1ccccc1 (centres undefined),2% (inactive),-13% (inactive),40.5% (inactive) and 21.7% (inactive) and 50.6% (inactive),-2% (inactive),-34% (inactive),-5.35% (inactive) and -4.3% (inactive) and 15.8% (inactive),2% (inactive),-9% (inactive),55.5% (inactive) and 27.6% (inactive) and 33% (inactive),5% (inactive),-12% (inactive),5.55% (inactive) and -6.8% (inactive) and -39.8% (inactive),5% (inactive),8% (inactive),-12.9% (inactive) and -5.05% (inactive) and -1.05% (inactive),20% (inactive),0% (inactive),24.9% (inactive) and 21.1% (inactive) and 48.2% (inactive)
NCC(=O)OCN1C(=O)C2C3C=CC(C2C1=O)C1C2C(=O)N(COC(=O)CN)C(=O)C2C31 (centres undefined),28% (inactive),63% (inactive),-5.35% (inactive) and 24% (inactive),20% (inactive),39% (inactive),8.65% (inactive) and -62% (inactive),25% (inactive),45% (inactive),4.85% (inactive) and -30.4% (inactive),21% (inactive),55% (inactive),23.5% (inactive) and -6.55% (inactive),24% (inactive),68% (inactive),-15.2% (inactive) and -46.8% (inactive),26% (inactive),71% (active),-18.6% (inactive) and -43.7% (inactive)
